In PubChem BioAssay (NCATS):
Several values for one entry are separate records, joined by “and”; a condition that tells them apart may be missing. Equal values may be shown once. Results filed as inconclusive are left out. Activity calls are given as the source filed them. Unless noted, the call rests on the fitted dose curve; in most records, active means well fitted curve in the direction sought with a large enough effect; inconclusive means small, poorly fitted or top-dose-only effect, or another doubt; inactive means no such curve, though single readings can be large; an effect the other way counts as inactive or inconclusive.

Assays:
AS120 = assay: qHTS profiling for inhibitors of Plasmodium falciparum proliferation (AID 504749); further: nearly all actives have a fitted effect of over 60% in size; further: potency means the concentration at half of the fitted maximal effect; settings: P. falciparum in erythrocytes, SYBR Green DNA, 72 h; series mostly up to 28.7 µM
Procedure, shortened: (§1)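 P. falciparum-infected erythrocytes (0.3% parasitemia, 2.5% hematocrit final) were exposed to compounds for 72 h at 37 C in 5% CO2, then lysed with SYBR Green buffer overnight at room temperature; parasite DNA fluorescence was normalized to artemisinin and DMSO controls.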

ATS189 = assay: as above; settings: P. falciparum in erythrocytes, SYBR Green DNA, 72 h; series mostly up to 28.7 µM
Procedure, shortened: as §1

ATS95 = assay: as above; settings: P. falciparum in erythrocytes, SYBR Green DNA, 72 h; series mostly up to 28.7 µM
Procedure, shortened: as §1

C2A = assay: as above; settings: P. falciparum in erythrocytes, SYBR Green DNA, 72 h; series mostly up to 28.7 µM
Procedure, shortened: as §1

CP185 = assay: as above; settings: P. falciparum in erythrocytes, SYBR Green DNA, 72 h; series mostly up to 28.7 µM
Procedure, shortened: as §1

CP191 = assay: as above; settings: P. falciparum in erythrocytes, SYBR Green DNA, 72 h; series mostly up to 28.7 µM
Procedure, shortened: as §1

CP217 = assay: as above; settings: P. falciparum in erythrocytes, SYBR Green DNA, 72 h; series mostly up to 28.7 µM
Procedure, shortened: as §1

CP237 = assay: as above; settings: P. falciparum in erythrocytes, SYBR Green DNA, 72 h; series mostly up to 28.7 µM
Procedure, shortened: as §1

CP252 = assay: as above; settings: P. falciparum in erythrocytes, SYBR Green DNA, 72 h; series mostly up to 28.7 µM
Procedure, shortened: as §1

CP286 = assay: as above; settings: P. falciparum in erythrocytes, SYBR Green DNA, 72 h; series mostly up to 28.7 µM
Procedure, shortened: as §1

ECU = assay: as above; settings: P. falciparum in erythrocytes, SYBR Green DNA, 72 h; series mostly up to 28.7 µM
Procedure, shortened: as §1

PC49 = assay: as above; settings: P. falciparum in erythrocytes, SYBR Green DNA, 72 h; series mostly up to 28.7 µM
Procedure, shortened: as §1

SC27B = assay: as above; settings: P. falciparum in erythrocytes, SYBR Green DNA, 72 h; series mostly up to 28.7 µM
Procedure, shortened: as §1

TAB113 = assay: as above; settings: P. falciparum in erythrocytes, SYBR Green DNA, 72 h; series mostly up to 28.7 µM
Procedure, shortened: as §1

TAB165 = assay: as above; settings: P. falciparum in erythrocytes, SYBR Green DNA, 72 h; series mostly up to 28.7 µM
Procedure, shortened: as §1

[1] = target: Glucocorticoid receptor (Homo sapiens) (UniProt P04150); assay: GR-EFC Redistribution (AID 451; calls by dose curve; further: potency means the concentration at half of the fitted maximal effect); settings: CHO-K1 GR-EFC translocation, beta-gal luminescence, 2 h
Procedure, shortened: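 CHO-K1 cells stably expressing nuclear-localized β-gal enzyme acceptor and GR fused C-terminally to the enzyme donor fragment; ligand-driven nuclear translocation restores β-gal by complementation. Compounds titrated up to 46 uM final, 2 h at 37 °C; luminescence read.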

[2] = target: Mitogen-activated protein kinase 10 (Mus musculus) (UniProt Q61831); assay: JNK3 AlphaScreen Assay (AID 530; active means well fitted curve in either direction with a large enough effect, not every such curve was filed as active;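 further: kinase came from lysate of stimulated human HepG2 cells; signal reports phosphorylation of biotinylated GST-cJun 1-79 at Ser73 with 10 µM ATP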)
Procedure, shortened: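 JNK3 came from HepG2 lysates pre-activated with IL-1beta and TNF-alpha and phosphorylated biotinylated GST-cJun (1-79) at 10 uM ATP, pH 7.6, room temperature. Compounds were titrated. AlphaScreen signal used anti-phospho-cJun (Ser73) antibody.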

[3] = qHTS Assay for Identification of Small Molecule Antagonists for NFkB Signaling Pathway (AID 895; active means well fitted inhibition curve with a large enough effect in the signal ratio, with a control signal flat, not every such curve was filed as active; the % refers to the signal ratio; further: potency means the concentration at half of the fitted maximal effect)
Procedure, shortened: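 NFkB-bla ME-180 cervical carcinoma cells with beta-lactamase reporter under NFkB response element; compounds added, then TNF alpha at 10 pM final (EC50), 5 h at 37 C. LiveBLAzer substrate 2 h, room temperature; emission 460/530 nm at 405 nm excitation.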

[4] = qHTS Assay for Identification of Small Molecule Agonists for Thrombopoietin (TPO) Signaling Pathway (AID 917)
Procedure, shortened: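 Luminescence from a Glycoprotein IIb promoter–driven luciferase reporter served as read-out in murine Ba/F3 cells carrying the human TPO receptor. Cells, deprived of IL-3 overnight, received compounds with 26 pM TPO and were incubated 24 hrs at 37 C.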

[5] = target: Glucocorticoid receptor (Homo sapiens) (UniProt P04150); assay: GR-GFP Redistribution (AID 450;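 active means compounds whose dose series gives a full or clear partial fitted curve of increased nuclear translocation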; further: potency means the concentration at half of the fitted maximal effect); settings: U2OS GR-GFP nuclear translocation, laser cytometry, 2 h

Measured: Potency

Sequence of Glucocorticoid receptor (Homo sapiens) (P04150 whole entry, looked up, the tested form may be a part): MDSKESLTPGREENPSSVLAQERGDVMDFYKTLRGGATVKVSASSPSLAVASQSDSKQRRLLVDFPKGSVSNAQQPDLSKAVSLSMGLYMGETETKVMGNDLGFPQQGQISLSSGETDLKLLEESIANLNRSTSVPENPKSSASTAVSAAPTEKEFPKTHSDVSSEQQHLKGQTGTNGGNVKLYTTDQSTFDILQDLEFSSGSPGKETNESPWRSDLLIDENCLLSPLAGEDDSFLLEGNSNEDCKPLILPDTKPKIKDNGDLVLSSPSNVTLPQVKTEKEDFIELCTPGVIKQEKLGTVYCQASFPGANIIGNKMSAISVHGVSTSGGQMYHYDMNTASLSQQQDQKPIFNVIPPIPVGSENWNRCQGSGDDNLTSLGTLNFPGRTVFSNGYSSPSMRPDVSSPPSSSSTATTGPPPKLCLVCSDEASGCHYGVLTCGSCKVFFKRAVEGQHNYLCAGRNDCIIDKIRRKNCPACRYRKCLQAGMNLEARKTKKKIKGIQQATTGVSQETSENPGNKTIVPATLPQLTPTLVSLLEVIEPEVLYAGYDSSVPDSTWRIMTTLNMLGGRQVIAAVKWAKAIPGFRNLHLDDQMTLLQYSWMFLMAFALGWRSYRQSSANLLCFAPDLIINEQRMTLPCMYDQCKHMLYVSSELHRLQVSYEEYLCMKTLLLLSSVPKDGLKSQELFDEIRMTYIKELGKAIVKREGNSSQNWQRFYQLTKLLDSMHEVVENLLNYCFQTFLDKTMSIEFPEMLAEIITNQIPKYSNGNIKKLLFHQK

N[C@H](Cc1ccc(O)c(O)c1)C(=O)O
inactive: AS120 | ATS189 | ATS95 | C2A | CP185 | CP191 | CP217 | CP237 | CP252 | CP286 | ECU | PC49 | SC27B | TAB113 | TAB165

COc1ccc(CCNC[C@@H](O)c2ccc(O)cc2)cc1OC
inactive: AS120 | ATS189 | ATS95 | C2A | CP185 | CP191 | CP217 | CP237 | CP252 | CP286 | ECU | PC49 | SC27B | TAB113 | TAB165

NCCC(=O)NCCc1cnc[nH]1
inactive: [1] > 46 µM and > 20.6 µM | [2] | [3] | [4]

CN=C(N)NCCCC(N)C(=O)O (configuration not stated)
inactive: AS120 | ATS189 | ATS95 | C2A | CP185 | CP191 | CP217 | CP237 | CP252 | CP286 | ECU | PC49 | SC27B | TAB113 | TAB165

NC(=NCCC[C@H](N)C(=O)O)NO
active: [3] 0.398 µM
inactive: [5] > 46 µM | [1] > 46 µM | [2] | [4]

NCCNC(=O)c1ccc(Cl)cc1
inactive: [5] > 46 µM | [2] | [4]

CN1C(=O)CCC1c1cccnc1 (configuration not stated)
inactive: AS120 | ATS189 | ATS95 | C2A | CP185 | CP191 | CP217 | CP237 | CP252 | CP286 | ECU | PC49 | SC27B | TAB113 | TAB165

N=C1Sc2ccccc2C2=NCCCN12
inactive: [5] > 46 µM | [1] > 46 µM | [2]
active: [3] 2 µM

N=C(N)SCCc1cccc(CCSC(=N)N)c1
inactive: [5] > 46 µM | [2] | [3] | [4]

CN1C[C@H](C(=O)N[C@]2(C)O[C@@]3(O)C4CCCN4C(=O)[C@H](Cc4ccccc4)N3C2=O)C[C@@H]2c3cccc4[nH]cc(c34)C[C@H]21 (some centres not stated)
active: AS120 1.41 µM | ATS189 3.98 µM | ATS95 7.08 µM | C2A 8.91 µM | CP185 7.94 µM | CP191 7.08 µM | CP217 6.31 µM | CP237 1 µM | CP252 6.31 µM | CP286 3.98 µM | ECU 1.12 µM | PC49 1.78 µM | SC27B 2.24 µM | TAB113 3.55 µM | TAB165 1.41 µM

CCSC(N)=Nc1ccc(C(F)(F)F)cc1
inactive: [5] > 46 µM | [1] > 46 µM | [2] | [4]

CC(C)CN(C)c1nc(N)c(C(=O)N=C(N)N)nc1Cl
inactive: [1] > 46 µM | [2] | [3]

COc1cc2c(cc1OC)C(c1ccccc1)CN(C)CC2 (configuration not stated)
active: CP237 6.31 µM
inactive: AS120 | ATS189 | ATS95 | C2A | CP185 | CP217 | CP252 | CP286 | ECU | SC27B | TAB113 | TAB165

NCCCCNS(=O)(=O)c1cccc2c(Cl)cccc12
inactive: [5] > 46 µM | [1] > 46 µM

CC(C)(C)[C@]1(O)CCN2CC3c4ccccc4CCc4cccc(c43)[C@@H]2C1 (some centres not stated)
inactive: PC49
active: ATS95 10 µM | C2A 11.2 µM | CP191 8.91 µM | CP217 8.91 µM | CP237 11.2 µM | CP252 10 µM | CP286 8.91 µM | ECU 14.1 µM | SC27B 7.94 µM | TAB165 11.2 µM

CC(=O)NCCc1ccc(O)c(O)c1
inactive: [5] > 46 µM | [1] > 46 µM | [3] | [4]

COC(=O)c1c(-c2cc(OC)c(OC)c(OC)c2)c2ccc(OCc3ccccn3)cc2c(=O)n1-c1ccc(N)cc1
inactive: [5] > 46 µM | [1] > 46 µM | [2] | [4]
active: [3] 3.16 µM

CCn1c(=O)c2[nH]c(-c3ccccc3)nc2n(CC)c1=O
inactive: [5] > 46 µM | [3]

CC(C)C[C@H]1C(=O)N2CCCC2[C@]2(O)O[C@](NC(=O)[C@@H]3C=C4c5cccc6[nH]c(Br)c(c56)C[C@H]4N(C)C3)(C(C)C)C(=O)N12 (some centres not stated)
active: AS120 3.55 µM | ATS189 5.01 µM | ATS95 5.01 µM | C2A 11.2 µM | CP185 11.2 µM | CP191 7.94 µM | CP217 7.08 µM | CP237 2 µM | CP252 7.08 µM | CP286 3.55 µM | ECU 3.55 µM | PC49 6.31 µM | SC27B 6.31 µM | TAB113 3.16 µM | TAB165 2.82 µM

CCCC(=O)NCCc1c2n(c3ccc(OC)cc13)Cc1ccccc1-2
inactive: [5] > 46 µM | [2] | [4]
